This note sets out measurements from ChEMBL document CHEMBL3988442, “University of Dundee, Small-Polar-MMV Screening Library” (2021).

Holding throughout (design): scale not given: direction of the effect not stated beside the values
In experiment [1] the target is Protein translocase subunit SecA (Escherichia coli (strain K12)) (UniProt P10408). In words: Assay to Identify E. coli SecA ATPase Inhibitors. It is filed as functional. The following applies: 30 µM.
For experiment [2], the target named is T1, Ubiquitin-activating enzyme e1, putative (Leishmania donovani (strain BPK282A1)) (UniProt E9BSI1).
T1 sequence (whole entry): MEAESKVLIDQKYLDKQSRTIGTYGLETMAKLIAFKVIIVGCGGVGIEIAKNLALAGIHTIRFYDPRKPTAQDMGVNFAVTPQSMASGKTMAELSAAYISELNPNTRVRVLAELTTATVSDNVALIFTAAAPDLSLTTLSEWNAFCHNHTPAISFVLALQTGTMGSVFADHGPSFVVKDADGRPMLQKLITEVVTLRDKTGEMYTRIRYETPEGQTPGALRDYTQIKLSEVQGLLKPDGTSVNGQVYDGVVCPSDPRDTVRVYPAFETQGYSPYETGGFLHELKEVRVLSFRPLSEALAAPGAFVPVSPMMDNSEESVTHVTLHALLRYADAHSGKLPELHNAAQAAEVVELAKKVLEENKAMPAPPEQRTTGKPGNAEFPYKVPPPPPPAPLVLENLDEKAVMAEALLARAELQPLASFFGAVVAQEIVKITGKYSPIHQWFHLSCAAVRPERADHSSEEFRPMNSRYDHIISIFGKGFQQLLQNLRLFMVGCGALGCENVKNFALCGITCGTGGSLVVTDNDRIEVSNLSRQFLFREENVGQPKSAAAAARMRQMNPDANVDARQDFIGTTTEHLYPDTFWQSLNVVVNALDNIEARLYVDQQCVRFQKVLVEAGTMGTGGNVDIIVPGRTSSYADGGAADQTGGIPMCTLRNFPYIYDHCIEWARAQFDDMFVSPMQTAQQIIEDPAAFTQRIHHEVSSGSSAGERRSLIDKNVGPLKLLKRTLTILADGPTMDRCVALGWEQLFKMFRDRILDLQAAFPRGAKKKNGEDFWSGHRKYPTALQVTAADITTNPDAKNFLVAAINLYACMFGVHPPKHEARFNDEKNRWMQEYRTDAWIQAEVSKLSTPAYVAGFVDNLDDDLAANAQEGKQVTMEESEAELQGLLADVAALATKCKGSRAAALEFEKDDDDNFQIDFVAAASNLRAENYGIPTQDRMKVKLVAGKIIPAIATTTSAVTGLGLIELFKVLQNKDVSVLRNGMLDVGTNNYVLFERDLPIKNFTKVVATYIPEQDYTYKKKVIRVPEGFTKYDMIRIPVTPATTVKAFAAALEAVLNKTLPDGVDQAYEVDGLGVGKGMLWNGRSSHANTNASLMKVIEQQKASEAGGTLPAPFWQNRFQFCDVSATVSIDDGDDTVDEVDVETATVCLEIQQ
In words: Leishmania donovani Ubiquitin Activating Enzyme (LdE1). The settings on record: 30 µM. It is filed as functional.

Experiment [3] concerns the target AMP-activated protein kinase, AMPK (Homo sapiens) (UniProt P54646+O43741+P54619+Q9UGJ0+Q9Y478+Q13131+Q9UGI9). In words: AMP-dependent Kinase enzyme assay. An in vitro enzyme assay that detects ADP turnover that is directly proportional to AMPK activity. This uses naive AMPK that is activated during the assay with MK-8722. It counts as functional. The following applies: 30 µM.

For experiment [4], the target named is Sialic acid-binding Ig-like lectin 9 (Homo sapiens) (UniProt Q9Y336). Briefly: Hs-Siglec9 ALPHAscreen SOP 20170721. The settings on record: 10 µM.
The test system of experiment [5] is Trypanosoma cruzi. In words: Trypanosoma cruzi phosphomannomutase and mannose-1-phosphate guanylyltransferase assay. It counts as functional. The settings on record: 10 µM.
Experiment [6] has as its target T2, Arginase-2, mitochondrial (Homo sapiens) (UniProt P78540).
T2 sequence (whole entry): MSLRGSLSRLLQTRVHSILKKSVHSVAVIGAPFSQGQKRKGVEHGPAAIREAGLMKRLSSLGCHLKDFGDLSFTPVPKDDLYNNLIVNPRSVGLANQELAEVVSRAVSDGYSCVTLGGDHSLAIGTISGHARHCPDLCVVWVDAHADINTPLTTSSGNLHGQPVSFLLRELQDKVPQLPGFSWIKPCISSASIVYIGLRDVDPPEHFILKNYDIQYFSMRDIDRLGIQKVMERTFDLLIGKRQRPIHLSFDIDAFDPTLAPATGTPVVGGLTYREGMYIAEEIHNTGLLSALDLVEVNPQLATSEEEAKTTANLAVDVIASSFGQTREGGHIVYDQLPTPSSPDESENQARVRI
In words: in vitro enzyme assay to detect the production of urea directly proportional to the activity of Arginase II. Further: in the data most compounds retested in dose-response had high values. It is filed as functional. The settings on record: 33.3 µM.

The target in experiment [7] is T3, Proteasome subunit beta (Trypanosoma cruzi) (UniProt O96673).
T3 sequence (whole entry): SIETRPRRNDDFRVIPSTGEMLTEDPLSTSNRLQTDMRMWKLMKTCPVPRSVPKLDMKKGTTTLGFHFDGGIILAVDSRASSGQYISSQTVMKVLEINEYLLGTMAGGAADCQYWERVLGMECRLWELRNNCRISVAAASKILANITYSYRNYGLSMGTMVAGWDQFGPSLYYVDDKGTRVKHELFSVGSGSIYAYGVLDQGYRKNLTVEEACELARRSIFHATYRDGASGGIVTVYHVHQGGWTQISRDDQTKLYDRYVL
In words: Trypanosoma cruzi proteasome chymotrypsin-like activity (TcProtChymo) assay. Further: in the data most compounds retested in dose-response had high values. It counts as functional. The settings on record: 9.37 µM.

Experiment [8] is filed under the species Homo sapiens. In words: To identify inhibition of the IFN signalling (Jak-Stat) pathway via expression of an eGFP reporter gene under the control of an IFN-stimulated response element (ISRE) containing MxA promoter. The following applies: 30 µM. It is filed as functional.
In experiment [9] the target is T4, Tyrosyl-tRNA synthetase, putative (Trypanosoma cruzi (strain CL Brener)) (UniProt Q4DSP6).
T4 sequence (whole entry): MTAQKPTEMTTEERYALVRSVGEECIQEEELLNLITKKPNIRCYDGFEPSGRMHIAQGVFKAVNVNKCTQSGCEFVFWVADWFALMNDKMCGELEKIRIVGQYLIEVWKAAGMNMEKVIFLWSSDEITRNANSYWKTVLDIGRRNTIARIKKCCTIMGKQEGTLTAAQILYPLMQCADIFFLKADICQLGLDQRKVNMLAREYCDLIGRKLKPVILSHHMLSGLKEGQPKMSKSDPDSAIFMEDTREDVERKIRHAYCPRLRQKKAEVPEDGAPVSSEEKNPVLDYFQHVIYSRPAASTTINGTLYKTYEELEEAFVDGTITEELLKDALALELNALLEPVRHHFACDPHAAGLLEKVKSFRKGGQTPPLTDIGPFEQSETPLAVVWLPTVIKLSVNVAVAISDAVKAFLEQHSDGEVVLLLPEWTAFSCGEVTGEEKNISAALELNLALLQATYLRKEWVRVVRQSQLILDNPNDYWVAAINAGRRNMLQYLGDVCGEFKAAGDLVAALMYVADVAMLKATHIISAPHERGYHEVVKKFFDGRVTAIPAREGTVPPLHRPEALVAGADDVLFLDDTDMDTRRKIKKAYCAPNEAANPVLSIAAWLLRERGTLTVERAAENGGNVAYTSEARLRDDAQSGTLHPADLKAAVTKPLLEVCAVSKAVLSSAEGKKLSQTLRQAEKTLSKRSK
In words: Trypanosoma cruzi tyrosyl tRNA synthetase (TcYRS) _High Tyrosine SOP. Further: in the data most compounds retested in dose-response had high values. It counts as functional. The settings on record: 30 µM.

The target of experiment [10] is T4, Tyrosyl-tRNA synthetase, putative (Trypanosoma cruzi (strain CL Brener)). In words: Trypanosoma cruzi tyrosyl tRNA synthetase (TcYRS) SOP. The settings on record: 30 µM. It counts as functional.
Experiment [11] addresses Chromo domain-containing protein 1 (Saccharomyces cerevisiae (strain ATCC 204508 / S288c) (Baker's yeast)) (UniProt P32657). In words: ScCHD-1 Enzyme Inhibition Assay. Further: in the data most compounds retested in dose-response had high values. It is filed as functional. The following applies: 30 µM.

For some of these results: Measured potencies and affinities stand elsewhere.

Sequence of Chromo domain-containing protein 1 (Saccharomyces cerevisiae (strain ATCC 204508 / S288c) (Baker's yeast)) (P32657 whole entry, the tested form may be a part): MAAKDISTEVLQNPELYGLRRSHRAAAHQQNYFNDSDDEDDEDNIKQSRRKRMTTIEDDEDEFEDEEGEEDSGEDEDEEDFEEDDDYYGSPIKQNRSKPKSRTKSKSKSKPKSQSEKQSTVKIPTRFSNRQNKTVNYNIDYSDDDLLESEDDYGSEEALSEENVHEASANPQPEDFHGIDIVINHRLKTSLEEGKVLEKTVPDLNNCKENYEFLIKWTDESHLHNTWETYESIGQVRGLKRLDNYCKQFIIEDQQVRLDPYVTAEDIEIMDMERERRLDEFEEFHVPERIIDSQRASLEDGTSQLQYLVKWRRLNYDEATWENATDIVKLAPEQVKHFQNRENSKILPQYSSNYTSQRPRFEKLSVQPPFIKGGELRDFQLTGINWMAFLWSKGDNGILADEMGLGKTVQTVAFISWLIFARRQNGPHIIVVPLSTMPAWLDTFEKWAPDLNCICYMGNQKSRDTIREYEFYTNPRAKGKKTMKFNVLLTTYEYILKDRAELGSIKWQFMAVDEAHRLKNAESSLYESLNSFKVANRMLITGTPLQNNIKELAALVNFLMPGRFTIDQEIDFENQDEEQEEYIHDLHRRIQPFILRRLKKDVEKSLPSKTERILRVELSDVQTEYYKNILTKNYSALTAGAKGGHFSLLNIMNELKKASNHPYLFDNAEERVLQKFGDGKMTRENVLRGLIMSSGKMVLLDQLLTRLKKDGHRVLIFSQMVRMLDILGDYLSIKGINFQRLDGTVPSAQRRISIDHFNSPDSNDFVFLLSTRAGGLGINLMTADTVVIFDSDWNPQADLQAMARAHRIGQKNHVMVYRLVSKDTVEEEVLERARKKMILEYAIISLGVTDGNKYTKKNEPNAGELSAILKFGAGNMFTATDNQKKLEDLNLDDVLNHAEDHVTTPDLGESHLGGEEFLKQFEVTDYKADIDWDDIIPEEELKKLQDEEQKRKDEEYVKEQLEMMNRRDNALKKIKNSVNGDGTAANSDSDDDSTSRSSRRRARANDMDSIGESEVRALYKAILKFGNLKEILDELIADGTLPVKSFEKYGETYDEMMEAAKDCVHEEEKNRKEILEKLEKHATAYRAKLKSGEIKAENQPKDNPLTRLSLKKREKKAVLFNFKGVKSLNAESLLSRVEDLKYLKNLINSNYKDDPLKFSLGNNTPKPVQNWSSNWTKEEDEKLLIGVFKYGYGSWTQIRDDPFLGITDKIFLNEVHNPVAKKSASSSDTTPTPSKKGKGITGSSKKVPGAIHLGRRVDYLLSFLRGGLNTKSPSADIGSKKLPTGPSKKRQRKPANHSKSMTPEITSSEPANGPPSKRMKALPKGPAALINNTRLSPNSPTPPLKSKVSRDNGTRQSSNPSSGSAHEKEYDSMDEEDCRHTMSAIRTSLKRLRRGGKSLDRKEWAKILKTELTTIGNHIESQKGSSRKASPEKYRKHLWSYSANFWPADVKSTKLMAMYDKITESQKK
Sequence of Protein translocase subunit SecA (Escherichia coli (strain K12)) (P10408 whole entry): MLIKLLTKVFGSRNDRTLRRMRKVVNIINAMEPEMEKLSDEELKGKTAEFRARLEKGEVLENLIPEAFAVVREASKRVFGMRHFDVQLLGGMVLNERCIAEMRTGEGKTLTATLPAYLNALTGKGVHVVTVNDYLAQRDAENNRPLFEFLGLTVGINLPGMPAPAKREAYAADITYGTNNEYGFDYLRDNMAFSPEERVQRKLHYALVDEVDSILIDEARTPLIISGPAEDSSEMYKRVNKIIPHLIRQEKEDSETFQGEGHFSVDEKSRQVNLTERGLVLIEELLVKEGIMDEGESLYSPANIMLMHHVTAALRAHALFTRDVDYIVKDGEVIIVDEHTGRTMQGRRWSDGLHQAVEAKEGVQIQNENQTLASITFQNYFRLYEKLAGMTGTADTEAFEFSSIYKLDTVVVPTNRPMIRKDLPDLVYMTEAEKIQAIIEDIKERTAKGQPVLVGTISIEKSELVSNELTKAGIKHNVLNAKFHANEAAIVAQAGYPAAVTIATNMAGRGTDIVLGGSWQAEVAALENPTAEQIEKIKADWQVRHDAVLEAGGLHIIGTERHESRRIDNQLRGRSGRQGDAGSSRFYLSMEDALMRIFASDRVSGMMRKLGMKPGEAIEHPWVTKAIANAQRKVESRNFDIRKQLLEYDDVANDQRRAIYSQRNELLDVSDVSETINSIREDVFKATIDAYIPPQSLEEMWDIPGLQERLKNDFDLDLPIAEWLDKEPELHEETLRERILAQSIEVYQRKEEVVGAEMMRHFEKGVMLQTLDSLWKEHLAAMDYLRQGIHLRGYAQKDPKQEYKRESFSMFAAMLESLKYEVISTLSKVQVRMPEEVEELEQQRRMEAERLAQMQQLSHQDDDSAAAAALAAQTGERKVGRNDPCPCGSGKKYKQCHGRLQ
Sequence of Sialic acid-binding Ig-like lectin 9 (Homo sapiens) (Q9Y336 whole entry): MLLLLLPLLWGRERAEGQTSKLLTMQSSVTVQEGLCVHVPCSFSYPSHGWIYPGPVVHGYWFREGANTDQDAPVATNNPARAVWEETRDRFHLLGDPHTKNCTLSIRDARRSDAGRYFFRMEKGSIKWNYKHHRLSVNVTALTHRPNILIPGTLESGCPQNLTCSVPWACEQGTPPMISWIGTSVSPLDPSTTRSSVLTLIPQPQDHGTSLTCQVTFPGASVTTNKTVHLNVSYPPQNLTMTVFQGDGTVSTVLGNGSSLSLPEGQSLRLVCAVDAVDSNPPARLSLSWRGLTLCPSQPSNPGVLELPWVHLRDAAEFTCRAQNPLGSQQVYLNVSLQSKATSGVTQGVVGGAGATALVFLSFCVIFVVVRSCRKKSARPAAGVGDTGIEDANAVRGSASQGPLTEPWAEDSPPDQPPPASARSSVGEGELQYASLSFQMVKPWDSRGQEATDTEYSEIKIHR

Turning to `COc1nc(C)c(C(=O)N(C)Cc2nc(-c3ccccn3)no2)s1`, the Percent Effect in experiment [1] is -2.52%; in experiment [2], 13.3%; in experiment [3], -11.2%; in experiment [4], 4.23%; in experiment [5], 4.97%; in experiment [6], -3.65%. Also, the Percent Effect in [7] was 18.3%; in experiment [8] it was -0.294%; in experiment [9], 6.01%; in experiment [10], 13.6%; in [11] it was -0.207%.
For the compound `Cc1nc(N2CCOCC2)nc2c1CCN(C(=O)NC1CCCC1)CC2`, the Percent Effect is -0.181% in experiment [1]; 6.67% in [2]; -1.67% in [3]; -6.84% in experiment [4]; -11% in experiment [5]; -6.16% in [6]. In addition, the Percent Effect in [7] is 19.2%; in [8], 0.0839%; in experiment [9] it was -2.12%; in experiment [10], 0%; in experiment [11], -10.6%.
Regarding `Cc1nnc(NCc2ccccc2Cl)c(C#N)c1C`, the Percent Effect in [1] was -1.72%; in [2], -29.7%; in experiment [3], -32.4%; in experiment [4], -2.89%; in experiment [5] it was 2.51%; in experiment [6] it was 1.29%. Further, the Percent Effect was 5.39% in [7]; 26.5% in experiment [8]; 13.9% in experiment [9]; 11% in [10]; 5.89% in experiment [11].
Take `CCOc1ccc(Cl)c(C(=O)N2CCN(C(=O)c3ccoc3C)CC2)n1`: the Percent Effect in experiment [1] was -5.76%; in [2] it was 20.8%; in experiment [3] it was -1.75%; in experiment [4], 5.96%; in experiment [5], -4.49%; in [6], -1.42%. The Percent Effect in experiment [7] was 15.4%; in experiment [8] it was 12.9%; in experiment [9], 7.77%; in [10], 12.2%; in experiment [11] it was -6.62%.
Regarding `Cn1cc(C(=O)N2CC[C@@H]3[C@@H]2CCN3Cc2cccc(F)c2)cn1`, the Percent Effect is -5% in experiment [1]; 8.11% in experiment [2]; 1.6% in experiment [3]; -0.0749% in [4]; 0.88% in [5]; 4.14% in experiment [6]. Besides, the Percent Effect in [7] is 9.96%; in [8] it was -2.6%; in [9] it was 0%; in experiment [10], 10.3%; in experiment [11] it was 1.12%.
`COc1cc(NC(=O)Cn2ccc3sc(C)cc3c2=O)cc(OC)c1`: the Percent Effect is 0.749% in [1]; 0% in [2]; 8.38% in [3]; 5.78% in experiment [4]; -5.42% in experiment [5]; 17.4% in experiment [6]. The Percent Effect in experiment [7] is 7.49%; in experiment [8] it was 2.45%; in experiment [9] it was 1.06%; in [10], 11.5%; in experiment [11], -0.379%.
Turning to `CCCNC(=O)c1ccc(NC(=O)c2cccc(OCC)c2)cc1`, the Percent Effect is 1.49% in experiment [1]; -5.41% in experiment [2]; 0.466% in experiment [3]; -0.164% in experiment [4]; -1.16% in [5]; 0.952% in [6]. Further, the Percent Effect turned out to be 7.07% in [7]; 3.02% in experiment [8]; 0.529% in experiment [9]; 2.44% in experiment [10]; 2.44% in experiment [11].
With `NC(=O)C1CCCN(Cc2c(-c3ccco3)[nH]c3ncccc23)C1` (stereo unspecified), the Percent Effect in [1] is -1.81%; in experiment [2], 12.2%; in [3], -2.48%; in [4], 1.48%; in experiment [5], -3.16%; in experiment [6], 1.16%. The Percent Effect was 9.83% in [7]; 23.8% in experiment [8]; 7.53% in experiment [9]; 14.3% in [10]; -8.85% in experiment [11].
With `Cc1cc(C)nc(Nc2cc(C3CCCN(C)C3)nc(C)n2)n1` (stereo unspecified), the Percent Effect in [1] was -3.56%; in experiment [2], 9.46%; in [3], -3.72%; in experiment [4], 6.27%; in experiment [5] it was 1.19%; in [6], -1.62%. Also, the Percent Effect in [7] is 9.2%; in [8], 1.68%; in [9] it was 4.3%; in [10], 11.7%; in experiment [11], -18.4%.
With `Cc1nnc(NC(=O)NC2CCOc3ccccc32)s1` (stereo unspecified), the Percent Effect is -3.11% in experiment [1]; 5.48% in experiment [2]; -3.94% in [3]; 7.64% in experiment [4]; 1.59% in [5]; -4.39% in experiment [6]. Also, the Percent Effect was 12.8% in experiment [7]; -9.09% in [8]; 12.5% in [9]; 23.5% in experiment [10]; 1.07% in experiment [11].
On to `Cc1ncnc2c1CCN(Cc1ccccn1)CC2`, for which the Percent Effect is -2.86% in experiment [1]; -2.74% in [2]; -0.577% in [3]; 1.97% in experiment [4]; -3.57% in experiment [5]; -0.798% in [6]. Besides, the Percent Effect in experiment [7] was 1.46%; in [8] it was -16.5%; in experiment [9] it was 3.12%; in [10] it was -1.24%; in experiment [11], 5.72%.
